For 40 compounds, outcome results are on record in PubChem BioAssay (NCATS).

Inconclusive results are not listed. Calls of active or inactive are those of the source. Calls follow the shape of the dose curve; as a rule, active = well fitted cell-killing curve with a large enough effect; inconclusive = small, poorly fitted or top-dose-only effect; inactive = no such curve, though single readings can be large or run the other way.

A short description of the assay: qHTS of pediatric cancer cell lines to identify multiple opportunities for drug repurposing: Primary screen for Rh41 cells (AID 1347108).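 Also: luminescence drop marks cytotoxic hits; nearly all actives have a fitted effect of over 70% in size.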 The settings on record: Rh41 rhabdomyosarcoma viability, CellTiter-Glo luminescence, 48 h; series mostly up to 46 µM. From the text:
Drug repurposing or repositioning has been offered as a strategy for drug development in oncology programs. This approach has special potential for childhood cancers and other rare or orphan diseases, where the expected return on new drug development has been a disincentive to pharmaceuticals. […] In this project we exploit the poly-pharmacology of drugs to discover new indications via phenotypic screening of a panel of 19 well-characterized cell lines derived from solid tumors seen in children and adolescents. The goal is to identify approved drugs with previously unrecognized anticancer properties that has the potential to reveal new mechanisms and biological processes involved in carcinogenesis or drug resistance. We employed a titration-based paradigm (quantitative high-throughput screening or qHTS), where all compounds were tested at multiple concentrations for their effect on cell viability. Concentration-response curves (CRCs) were derived directly from the primary screen, and both potency and efficacy values were used to identify compounds with robust bioactivity profiles. We screened the NIH Chemical Genomics Center (NCGC) Pharmaceutical Collection (NPC) and Mechanism Interrogation Plate (MIPE) small molecule collections of approved and investigational compounds against these cell lines; and measured metabolically active cells after 48 hours of compound treatment as a proxy for cell viability. […] Assay Submitter: Nathalia J. Martinez, National Center for Advancing Translational Sciences, National Institutes of Health, Rockville, MD, USA; email: natalia.martinez@nih.gov Shen, M et al. Quantitative high-throughput phenotypic screening of pediatric cancer cell lines identifies multiple opportunities for drug repurposing. Oncotarget 2017 Dec 19;9(4):4758-4772. PMID 29435139.
The cells were obtained from University of North Carolina (UNC), Pediatric Preclinical Testing Program (PPT), and Coriell Institute (CI). qHTS cell viability assay: Cells were assayed in growth media at a density of 500-1,000 cells/well. Five microliters of cells were dispensed into 1,536-well, white, solid-bottom, TC-treated plates (Greiner Bio One) using a multidrop dispenser and incubated at 37 degrees C, 5% CO2, under a humidified atmosphere for 5 hours. Twenty-three nanoliters of compounds and controls (neutral control DMSO or positive control bortezomib at final concentration of 2.3 µM) were subsequently transferred by Kalypsys pintool. For primary screens, the MIPE collection was tested at 11-point dilutions (final concentrations range from 0.78 nM to 46 µM) and the NPC collection at 8-point dilutions (final concentrations range from 0.59 nM to 46 µM). Compounds tested in follow-up screens were assayed at 11-point dilutions. Cells were incubated for 48 hours, followed by addition of 3 µL of CellTiter-Glo (Promega). After a 15 min incubation at room temperature, samples were analyzed for luminescence intensity using a ViewLux High-throughput CCD imager equipped with clear filters.
As for `COC(=O)c1ccc(O)cc1`, the result was inactive.
The result for `Cc1ccsc1C(=CCCN1CCC[C@@H](C(=O)O)C1)c1sccc1C` reads “inactive”; that for `CCc1nnc(NS(=O)(=O)c2ccc(N)cc2)s1`, “inactive”.
`CC(=O)Oc1cccc(O)c1`: the call was inactive.
As for `Cc1ccc2c(c1)c1c3n2CCNC3CCC1` (stereo not given), the entry is “inactive”.
As for `O=C(O)[C@@H]1[C@H]2C[C@H]3c4[nH]c5ccccc5c4CCN3C[C@@H]2CC[C@@H]1O`, the call was inactive.
Turning to `O=C(O)C(S)C(S)C(=O)O` (stereo not given), the call was inactive.
The result for `NC(=O)NS(=O)(=O)c1ccc(N)cc1` reads “inactive”; that for `Cc1ccc(C(C)C)c(O)c1`, “inactive”.
As for `CC(=O)N(CC(O)CN(C(C)=O)c1c(I)c(C(=O)NCC(O)CO)c(I)c(C(=O)NCC(O)CO)c1I)c1c(I)c(C(=O)NCC(O)CO)c(I)c(C(=O)NCC(O)CO)c1I` (stereo not given), the entry is “inactive”; as for `CCC(C)(CN(C)C)OC(=O)c1ccccc1` (stereo not given), “inactive”.
For the compound `O=C(Cn1ccnc1[N+](=O)[O-])NCc1ccccc1`, the call was inactive.
In the case of `CC1CCN(CCCC(=O)c2ccc(F)cc2)CC1`, the result was inactive.
Turning to `COc1nccnc1NS(=O)(=O)c1ccc(N)cc1`, the compound was classed as inactive.
For the compound `Cc1ccc(S(=O)(=O)NC(=O)NC2CCCCC2)cc1`, the call was inactive.
The result for `CCCCCOC(=O)Nc1nc(=O)n([C@@H]2O[C@H](C)[C@@H](O)[C@H]2O)cc1F` reads “inactive”.
Turning to `CCCOC(=O)c1ccc(N)cc1`, the compound was called inactive.
`CC[N+](CC)(CC(=O)Nc1c(C)cccc1C)Cc1ccccc1`: the compound was classed as inactive.
`Cc1cc(-n2nc3ccc(Cl)cc3n2)c(O)c(C(C)(C)C)c1`: the outcome was inactive.
The result for `Cc1cc(C)c(NC(=O)CN(CC(=O)O)CC(=O)O)c(C)c1Br` reads “inactive”; that for `O=C(O)c1cc(=O)c2ccccc2o1`, “inactive”; that for `CCN(CC)S(=O)(=O)c1ccc(C(=O)O)cc1`, “inactive”.
For the compound `Cc1ncc(CO)c(CN)c1O`, the outcome was inactive.
The result for `Cc1c(Cn2ccnc2)c2ccccc2n1CCC(=O)O` reads “inactive”.
The result for `NC(N)=NS(=O)(=O)c1ccc(N)cc1` reads “inactive”.
Consider `C[C@@H](c1ncncc1F)C(O)(Cn1cncn1)c1ccc(F)cc1F` (stereo not given in full), for which the outcome was inactive.
The result for `O=C(O)/C=C/c1ccc(Cn2ccnc2)cc1` reads “inactive”; that for `O=C(O)CCC(=O)O`, “inactive”.
For the compound `CC(CSC(=O)c1ccccc1)C(=O)N1C[C@@H](Sc2ccccc2)C[C@H]1C(=O)O` (stereo not given in full), the compound was classed as inactive.
For `COC(=O)c1ccccc1C(=O)c1ccc(OCCN2CCCCC2)cc1`, the outcome was inactive.
The result for `CC(N)CCCC(C)(C)O` (stereo not given) reads “inactive”; that for `OCC(O)CS` (stereo not given), “inactive”; that for `CC(C(=O)O)c1ccc2c(c1)Cc1cccnc1O2` (stereo not given), “inactive”.
As for `NC(=O)NC1NC(=O)NC1=O` (stereo not given), the entry is “inactive”.
`Cn1c(=O)c2c(ncn2CCO)n(C)c1=O`: the compound was classed as inactive.
In the case of `CNCc1ccccc1`, the outcome was inactive.
Consider `Cc1c(NC(=O)c2cccnc2)c(=O)n(-c2ccccc2)n1C`, for which the call was inactive.
As for `O=C1C(c2[nH]c3ccccc3c2O)=Nc2ccccc21`, the entry is “inactive”; as for `Cc1c(I)c(=O)n(-c2ccccc2)n1C`, “inactive”; as for `O=C(NCN1CCOCC1)c1cnccn1`, “inactive”.
